Assay results: PubChem BioAssay AID1053143 (Broad Institute, 2014)
Screen size: about 3,400 compounds; about 120 (3.5%) were called active. No rule for the calls is given here. Not all results are given here. Results with a measured potency or affinity are listed apart.

test: HepG2 cell cytotoxicity, dose response, cytotoxicity control, ATP luminescence, cherry-pick, activator set 2 (AID 1053143); details: HepG2 viability, CellTiter-Glo ATP luminescence, 72 h; series mostly up to 26 µM

Row | SMILES | activity change, negative = cytotoxicity
1 | O=C(NC(=O)c1ccccc1)Nc1ccccc1 | inactive
2 | CCCC(=O)Nc1ccc(C#Cc2ccccc2)cc1 | inactive
3 | Cc1ccc(NC(=O)c2ccc(OC(=O)c3cc4ccccc4o3)cc2)cc1 | inactive
4 | CCOC(=O)C1=C(C)NC(=O)C(C(N)=O)C1c1ccccc1 (stereo not drawn) | inactive
5 | O=C(NC1CC1)C1Nc2ccc(OC(F)(F)F)cc2C2C=CCC12 (stereo not drawn) | inactive
6 | O=C(Nc1ccc2c(c1)nc1n2CCOC1)c1ccccc1 | inactive
7 | O=C(Nc1nc2ccccc2[nH]1)c1cccc(Cl)c1 | inactive
8 | COc1cccc(NC(=O)c2cccc(Cl)c2)c1 | inactive
9 | COc1ccc2cc3cc(C(=O)N4CCCCC4C)oc3nc2c1 (stereo not drawn) | inactive
10 | Cc1nn(Cc2ccccc2)c(Cl)c1C(=O)NCCc1ccccc1 | inactive
11 | CCCn1cnc2cc(NC(=O)c3cccs3)ccc21 | inactive
12 | COc1cccc2oc3cc(C#Cc4ccccn4)ccc3c(=O)c12 | inactive
13 | O=c1c2ccccc2oc2cc(C#Cc3ccccn3)ccc12 | inactive
14 | O=[N+]([O-])c1cc(Cl)ccc1-c1nc(-c2ccccc2)no1 | inactive
15 | Fc1ccc(-c2cn3cc(C(F)(F)F)cc(Cl)c3n2)cc1 | inactive
16 | O=C(CCCCn1c(=O)[nH]c2ccsc2c1=O)NCCc1ccccc1 | inactive
17 | C[C@@H]1ON(C)[C@H]2C[C@H]3c4cc(-c5cc6ccccc6o5)ccc4CCN3C[C@@H]12 | inactive
18 | COc1cccc(/C=N/NC(=O)c2ccoc2C)c1 | inactive
19 | O=C(NN=Cc1ccc2c(c1)OCO2)c1ccccc1 | inactive
20 | O=C(N/N=C/c1ccc2c(c1)OCO2)c1ccc(Br)o1 | inactive
21 | Cc1occc1C(=O)N/N=C/c1ccc(OCc2ccccc2)cc1 | inactive
22 | O=C(CSc1nnc(-c2ccncc2)o1)Nc1cc(F)ccc1F | inactive
23 | CN(C)c1ccc(-c2ccccc2)nn1 | inactive
24 | CCc1ccc(NCc2nc3ccccc3c(=O)[nH]2)cc1 | inactive
25 | CCC(=O)NC1=C(Nc2ccc(N)cc2)C(=O)c2ccccc2C1=O | inactive

Row | SMILES | activity change, negative = cytotoxicity
26 | COCC(=O)OCc1cc2cccc(C)c2[nH]c1=O | inactive
27 | Cc1ccc(N2CC(C(=O)Nc3ccc4c(c3)OCCO4)CC2=O)cc1 (stereo not drawn) | inactive
28 | O=C(CN1CCOCC1)Nc1ccc(C2CCCCC2)cc1 | inactive
29 | Cc1cc(C(=O)NC2CCCCCCC2)ccc1[N+](=O)[O-] | inactive
30 | COc1ccc2nc(-c3ccccc3)[nH]c2c1 | inactive
31 | COc1ccc(/C=C/C(=O)c2ccccc2)c(OC)c1 | inactive
32 | Cc1cc(NC(=O)c2ccc3nccnc3c2)ccc1Br | inactive
33 | O=C(NC1=NCCS1)c1ccc(OCC2CCCO2)cc1 (stereo not drawn) | inactive
34 | Cc1ccnc(NC(=O)c2ccc(S(=O)(=O)N3CCC(C)CC3)cc2)c1 | inactive
35 | Cc1ccc(NC(=O)c2ccc(OCC3CCCO3)cc2)cc1Cl (stereo not drawn) | inactive
36 | COc1cc(Cl)ccc1OCc1cc(C(=O)NC(C)Cc2cnccn2)no1 (stereo not drawn) | inactive
37 | Cc1ccc(NC(=O)Nc2cccc(C)n2)c(C)c1 | inactive
38 | Oc1cccc(Nc2nc(O)c(/C=C3\C=Nc4ccccc43)s2)c1 | inactive
39 | COc1ccc(-c2csc(N(CC3CCCO3)C(=O)c3ccc(C)cc3)n2)cc1 (stereo not drawn) | inactive
40 | CC(C)CN1CCC(=O)N(CCSc2ccccc2)CC1 | inactive
41 | Clc1ccc(/C=N/Nc2ccccn2)cc1 | inactive
42 | O=[N+]([O-])c1ccc(NN=Cc2ccc(O)cc2)nc1 | inactive
43 | COC(=O)c1sc(-c2ccc(C(C)(C)C)cc2)cc1NC(=O)c1ccccc1C(=O)O | inactive
44 | COc1ccc(N2CCN(c3ccc(NC(=O)/C=C\C(=O)O)cc3)CC2)cc1 | inactive
45 | CC1CCC(C(C)C)C(=O)/C1=C/c1ccc(N)cc1 (stereo not drawn) | inactive
46 | Cn1c(=NN=Cc2ccccc2OCCO)sc2ccccc21 | inactive
47 | COc1ccc(-c2cn(Cc3ccc(C(N)=O)cc3)c(-c3ccncc3)n2)cc1 | inactive
48 | COc1ncccc1-c1nnn(-c2ccc(C)cc2)n1 | inactive
49 | COc1ncccc1-c1nnn(-c2ccccc2)n1 | inactive
50 | CCCCn1c(SCC2CCCCO2)nc2cc(S(N)(=O)=O)ccc21 (stereo not drawn) | inactive

Row | SMILES | activity change, negative = cytotoxicity
51 | O=C(Cn1nnc2ccccc21)c1ccc(Cl)cc1 | inactive
52 | c1ccc(-n2ncc3c(NCCN4CCOCC4)ncnc32)cc1 | inactive
53 | Cn1c(=O)c(C(=O)NCC2CCCO2)c(O)c2ccccc21 (stereo not drawn) | inactive
54 | COc1ccccc1C(=O)Nc1nnc(SCC(=O)NCC2CCCO2)s1 (stereo not drawn) | inactive
55 | CC1(c2ccccn2)Nc2ccccc2-c2nc3ccccc3n21 (stereo not drawn) | inactive
56 | NC(=O)c1ccccc1NC(=O)/C=C/c1ccccc1 | inactive
57 | O=C(Nc1nccs1)c1ccc(-c2ccc(F)cc2)o1 | inactive
58 | COC(=O)c1c(NC(=O)c2ccc(C)o2)sc2c1CCCCC2 | inactive
59 | Cc1ccc(C(=O)Nc2nc3c(s2)CCCC3)o1 | inactive
60 | Cc1cccc(Cc2cnc(NC(=O)c3ccc(C)o3)s2)c1 | inactive
61 | CCCCN(C(=O)Cc1cccs1)c1nnc(-c2cccnc2)s1 | inactive
62 | O=C(NCCc1ccc(Cl)cc1)c1ccc2c(c1)OCO2 | inactive
63 | Cc1cccc(OCC(=O)Nc2nccs2)c1C | inactive
64 | CC(C)(C)NC(=O)Nc1ccc(Br)cc1 | inactive
65 | O=C1c2ccncc2C(=O)N1CNc1ccc(Cl)cc1 | inactive
66 | O=C(O)c1ccc(/C=C(\c2nc3ccccc3[nH]2)c2nc3ccccc3s2)cc1 | inactive
67 | O=C(Cc1nc2ccccc2[nH]c1=O)c1ccc(Cl)cc1 | inactive
68 | CCc1cc(C(=O)COc2ccc(F)cc2)c(O)cc1O | inactive
69 | CC1(C)Cc2c(c(N3CCOCC3)nc3sc(C(=O)Nc4ccccc4)c(N)c23)CO1 | inactive
70 | CN(C)c1ccnc2sc(C(=O)c3ccccc3)c(N)c12 | inactive
71 | CCCCN1CCc2c([nH]c3ccc(C)cc23)C1=O | inactive
72 | O=C1CCC(c2ccccc2)c2ccccc21 (stereo not drawn) | inactive
73 | O=C(Nc1ccc2ccccc2c1)c1ccc(Cl)cc1Cl | inactive
74 | Cn1ccc(NC(=O)c2ccc(Cl)cc2Cl)n1 | inactive
75 | O=C(NCCO)c1ccc2c3n(nc2c1)-c1ccc(Cl)cc1CO3 | inactive

Row | SMILES | activity change, negative = cytotoxicity
76 | CN(C)CCN1C(=O)C(=O)/C(=C(/O)c2ccc3c(c2)OCCO3)C1c1ccccn1 (stereo not drawn) | inactive
77 | COc1cccc(/C=C/C(=O)NNC(=O)c2ccccc2)c1OC | inactive
78 | CSc1nc(Cl)cc(Nc2ccc(O)cc2)n1 | inactive
79 | Cc1cccc(C(=O)OCC(=O)c2c(C)[nH]c3ccccc23)c1O | inactive
80 | Cc1cccc(NC(=O)c2c(O)c3ccccc3[nH]c2=O)c1 | inactive
81 | Nn1c(SCc2c(F)cccc2F)nnc1-c1ccccn1 | inactive
82 | O=C(Nc1ccc(NC(=O)c2cccs2)cc1Cl)c1ccco1 | inactive
83 | CCC(=O)Nc1ccc(NC(=O)c2ccco2)c(OC)c1 | inactive
84 | Cc1cccc(NC(=O)c2ccccn2)c1C | inactive
85 | CC1(O)C(c2ccccc2)=Nc2ccccc21 (stereo not drawn) | inactive
86 | O=C(c1cc(COc2c(F)cccc2F)on1)N1C[C@H]2CC[C@H]1C2 | inactive
87 | CC(C)c1ccc(-n2nc3ccc(N)cc3n2)cc1 | inactive
88 | Cc1ccc(-n2nc3ccc(N)cc3n2)cc1C | inactive
89 | CC(=O)c1ccc2c(c1)Cc1cc(C(C)=O)ccc1-2 | inactive
90 | CC1CCc2sc(C(=O)NC3CCCCC3)cc2C1 (stereo not drawn) | inactive
91 | C=CCn1cc(/C=N/Nc2nc3ccccc3[nH]2)c2ccccc21 | inactive
92 | C(=N\Nc1nc2ccccc2[nH]1)/c1cccs1 | inactive
93 | Cc1ccsc1/C=N/Nc1nc2ccccc2[nH]1 | inactive
94 | Fc1ccccc1-c1ccc(/C=N/Nc2nc3ccccc3[nH]2)o1 | inactive
95 | Cc1ccc(/C=N/Nc2nc3ccccc3[nH]2)s1 | inactive
96 | Clc1nc2ccccc2cc1/C=N/Nc1nc2ccccc2[nH]1 | inactive
97 | C(=N\Nc1nc2ccccc2[nH]1)/c1ccc2c(c1)OCCO2 | inactive
98 | C(=C\c1ccccc1)/C=N/Nc1nc2ccccc2[nH]1 | inactive
99 | O=C(COC(=O)CC1CCCC1)Nc1cc2c(cc1Cl)C(=O)c1ccccc1C2=O | inactive
100 | O=C(O)CC1=C(Nc2ccccc2)C(=O)N(c2ccccc2)C1c1ccc(Br)cc1 (stereo not drawn) | inactive

Row | SMILES | activity change, negative = cytotoxicity
101 | COC(=O)C(C)N1C(=O)S/C(=C/c2cc(C)n(-c3ccccn3)c2C)C1=O (stereo not drawn) | inactive
102 | Cc1cccc(-n2ncc3c(NCCCO)ncnc32)c1 | inactive
103 | O=C(CCNC(=O)c1ccc(Br)cc1)Nc1ccc(S(=O)(=O)N2CCOCC2)cc1 | inactive
104 | C=CCc1c(C)nc2cc(-c3ccccc3)[nH]n2c1=O | inactive
105 | Cc1ccc2oc(C(=O)N(C)Cc3ccon3)c(C)c2c1 | inactive
106 | C(/C=C/c1ccccn1)=C\c1ccccc1 | inactive
107 | COc1ccc2cc3cc(C(=O)N4CCCC(C)C4)oc3nc2c1 (stereo not drawn) | inactive
108 | Cn1c(NC(=O)c2ccccc2F)c(-c2cccs2)c(=O)c2ccccc21 | inactive
109 | COc1ccc(N=NC2=C(O)CC(C)(C)CC2=O)cc1 | inactive
110 | CCC(=O)Nc1ccc2nn(-c3ccc(F)cc3)nc2c1 | inactive
111 | CC(=O)Nc1cccc(-n2nnc(SCC(=O)c3ccccc3)n2)c1 | inactive
112 | Cc1cc2nn(-c3ccccc3)nc2cc1NC(=O)c1cccs1 | inactive
113 | CCC(=O)Nc1cc(C(=O)OCC(=O)c2ccccc2Cl)ccc1C | inactive
114 | CCCC(=O)Nc1ccc2oc(-c3cccnc3)nc2c1 | inactive
115 | Cc1ccc(NC(=O)Nc2cccc(C)n2)cc1 | -7.97% [at 6 µM] (inactive)
116 | CC(=O)Nc1cccc(NC(=O)CCCC(=O)O)c1 | inactive
117 | O=C(CC(=O)c1ccccc1)Nc1ccccc1 | inactive
118 | O=C(Nc1cc(F)c(Br)cc1F)c1ccc(Cl)cc1 | inactive
119 | Cc1cnc(NC(=O)c2ccc3ncsc3c2)s1 | inactive
120 | NC(=O)Cc1c[nH]c2cccc(O)c12 | inactive
121 | CCn1c(O)c(C#N)c(C)cc1=O | inactive
122 | O=C(Nc1ccc(F)cc1F)c1csc(-c2cccs2)n1 | inactive
123 | c1csc(-c2nc(N3CCCCC3)no2)c1 | inactive
